Measured potencies and affinities stand elsewhere. Records with an inconclusive call do not appear. Activity calls are given as the source filed them. Unless noted, how the calls were made is not given here.
Legend:
[1] = cytotoxicity in PAX8-dependent RMG-1 cells, dose response, cell-based, cherry-pick (AID 687029;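 active means signal drop whose fitted half-maximal concentration is at most twice the top valid dose, in every test run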;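 further: cells exposed to compound for 96 hours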)
[2] = cytotoxicity in IOSE-T80 ovarian epithelial cells, dose response, selectivity assay for PAX8 inhibitor project, cell-based, cherry-pick (AID 687032;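 active means fitted half-maximal concentration for viability loss no higher than twice the top valid dose, in every repeat run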;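 further: cells exposed to compound for 96 h before reading; 0% = neutral control wells and -100% = 2 µM mitoxantrone kill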)
[3] = inhibitors of CMV-promoter luciferase reporter, dose response, counter-screen for Pax8 inhibitor project, cell-based, HEK293, luminescence, dry powder (AID 743020;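 active means signal-lowering compounds whose fitted half-maximal concentration is at or below twice the top tested dose in every run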;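 further: HEK293 cells stably expressing the CMV luciferase reporter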)
[4] = non-specific cell cytotoxicity, dose response, cytotoxicity control for PAX8 inhibitor project, plate reader, dry powder samples (AID 743021)
[5] = IGROV1 ovarian cancer cell cytotoxicity, dose response, PAX8 inhibitor project, plate reader, dry powder samples (AID 743043);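 further: more negative means fewer viable cells or more cytotoxicity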
[6] = NIH:OVCAR-3 ovarian cancer cell cytotoxicity, dose response, PAX8 inhibitor project, plate reader, dry powder samples (AID 743044); conditions: max activity: at 35 µM, active compounds read low unless noted
[7] = IOSE-T80 ovarian epithelial cell cytotoxicity, dose response, cytotoxicity control for PAX8 inhibitor project, plate reader, dry powder samples (AID 743045);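 further: 0% = neutral control median and -100% = positive control median; more negative values mean more cell killing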
[8] = cytotoxicity in OVCAR8 ovarian cancer cells, dose response, PAX8 project, cell-based, plate reader, dry powder samples (AID 743197)
[9] = A2780 ovarian cancer cell cytotoxicity, dose response, cytotoxicity control, plate reader, dry powder samples (AID 743046);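 further: 0% = neutral control wells and -100% = cytotoxic reference compound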

Measured: max activity

Cc1noc(C)c1S(=O)(=O)Nc1ccc2c(c1)C(=O)N([C@@H](C)CO)C[C@H](C)[C@H](CN(C)C(=O)Nc1ccc(C(F)(F)F)cc1)OCCCC[C@H](C)O2
inactive: [1] | [2] | [3] | [4] | [5] | [6] -38.6% | [7] | [8]

N#C[C@H]1[C@H](c2ccc(C#CC3CCCCC3)cc2)[C@H](CO)N1C(=O)Nc1ccc(F)cc1
inactive: [1] | [2] | [3] | [4] | [5] | [6] -34% [at 0.5 µM, active compounds read low] | [7] | [8]

C[C@@H]1CCCCO[C@H](CN(C)Cc2ccc(C(F)(F)F)cc2)[C@H](C)CN([C@H](C)CO)C(=O)c2cc(NC(=O)c3ccccc3)ccc2O1
not listed: [6] | [8]
inactive: all other assays above

C[C@@H]1CN([C@H](C)CO)S(=O)(=O)c2ccc(-c3ccc(C#N)cc3)cc2O[C@@H]1CN(C)Cc1cccc(F)c1
not listed: [6] | [8]
inactive: all other assays above

O=C(C1CCC1)N1CC(=O)N2[C@H](C1)[C@H](c1ccc(C#Cc3cccc(F)c3)cc1)[C@@H]2CO
not listed: [6] | [8] | [9]
inactive: all other assays above

C[C@@H]1CCCCO[C@@H](CN(C)S(=O)(=O)c2ccc(F)cc2)[C@H](C)CN([C@H](C)CO)C(=O)c2cc(NS(=O)(=O)c3ccc(Cl)cc3)ccc2O1
not listed: [6] | [8]
inactive: all other assays above

C[C@@H]1CN([C@H](C)CO)C(=O)c2cccc(NC(=O)Nc3cccc4ccccc34)c2O[C@@H]1CN(C)S(=O)(=O)c1ccc(Cl)cc1
not listed: [6] | [8]
inactive: all other assays above

C[C@@H]1CCCCO[C@@H](CN(C)C(=O)Nc2cccc3ccccc23)[C@H](C)CN([C@H](C)CO)C(=O)c2cc(NS(=O)(=O)c3ccc(Cl)cc3)ccc2O1
not listed: [6] | [8] | [9]
inactive: all other assays above

C[C@H](CO)N1C[C@H](C)[C@H](CN(C)Cc2ccc(C(F)(F)F)cc2)OCCCC[C@H](C)Oc2ccc(NS(=O)(=O)c3ccc(F)cc3)cc2C1=O
not listed: [6] | [8]
inactive: all other assays above

C[C@H]1CCCCO[C@H](CN(C)Cc2ccc(C(F)(F)F)cc2)[C@@H](C)CN([C@@H](C)CO)C(=O)c2cc(NS(=O)(=O)c3cccs3)ccc2O1
not listed: [6] | [8]
inactive: all other assays above

C[C@@H]1CN([C@H](C)CO)S(=O)(=O)c2ccc(C#Cc3cccc(F)c3)cc2O[C@@H]1CN(C)C(=O)NC1CCCCC1
not listed: [6] | [8] | [9]
inactive: all other assays above

C[C@H]1CCCCO[C@@H](CN(C)Cc2ccc(C(F)(F)F)cc2)[C@@H](C)CN([C@@H](C)CO)C(=O)c2cc(NC(=O)Cc3ccccc3)ccc2O1
not listed: [6] | [8] | [9]
inactive: all other assays above

COc1ccc(S(=O)(=O)N2CCCCN3[C@H](CO)[C@@H](c4ccc(C#CC(C)C)cc4)[C@H]3C2)cc1
not listed: [6] | [8] | [9]
inactive: all other assays above

COc1ccc(S(=O)(=O)Nc2ccc3c(c2)C(=O)N([C@@H](C)CO)C[C@H](C)[C@@H](CN(C)Cc2ccc(C(F)(F)F)cc2)OCCCC[C@@H](C)O3)cc1
not listed: [6] | [8] | [9]
inactive: all other assays above

C[C@@H]1CN([C@H](C)CO)C(=O)c2cc(NS(=O)(=O)c3ccc(F)cc3)ccc2O[C@@H](C)CCCCO[C@H]1CN(C)S(=O)(=O)c1ccc(Cl)cc1
not listed: [6] | [8] | [9]
inactive: all other assays above

C[C@H](NC(=O)C[C@@H]1C[C@@H]2c3cc(NC(=O)Nc4ccc(C(F)(F)F)cc4)ccc3O[C@@H]2[C@@H](CO)O1)c1ccccc1
not listed: [6] | [8] | [9]
inactive: all other assays above

C[C@@H]1CN([C@H](C)CO)C(=O)c2cc(NS(=O)(=O)c3ccc(F)cc3)ccc2O[C@@H](C)CCCCO[C@@H]1CN(C)CC1CCCCC1
not listed: [6] | [8] | [9]
inactive: all other assays above

C[C@H]1CN([C@@H](C)CO)S(=O)(=O)c2ccc(C#Cc3ccccc3F)cc2O[C@@H]1CN(C)CC1CCOCC1
not listed: [6] | [8] | [9]
inactive: all other assays above

C[C@H](CO)N1C[C@H](C)[C@@H](CN(C)Cc2ccc(C(F)(F)F)cc2)OCCCC[C@H](C)Oc2ccc(NC(=O)Nc3ccc(F)cc3)cc2C1=O
not listed: [6] | [8] | [9]
inactive: all other assays above

C[C@@H]1CN([C@H](C)CO)C(=O)c2cc(NC(=O)c3ccccc3)ccc2O[C@@H](C)CCCCO[C@@H]1CN(C)Cc1ccc(C(F)(F)F)cc1
not listed: [6] | [8]
inactive: all other assays above

Cc1ccc(S(=O)(=O)Nc2ccc3c(c2)C(=O)N([C@H](C)CO)C[C@H](C)[C@@H](CN(C)S(=O)(=O)c2ccc(Cl)cc2)OCCCC[C@H](C)O3)cc1
not listed: [6] | [8] | [9]
inactive: all other assays above

CO[C@H]1CN(C)C(=O)c2cc(NC(=O)c3ccc(-c4ccccc4)cc3)ccc2OC[C@@H](C)NC[C@@H]1C
not listed: [6] | [8] | [9]
inactive: all other assays above

C[C@@H]1CN([C@@H](C)CO)C(=O)Cc2cc(NC(=O)Cc3cn(C)c4ccccc34)ccc2O[C@H]1CN(C)Cc1ccc(Oc2ccccc2)cc1
not listed: [6] | [8]
inactive: all other assays above

C[C@@H]1CCCCO[C@H](CN(C)CC2CCCCC2)[C@H](C)CN([C@@H](C)CO)C(=O)c2cc(NC(=O)Nc3ccccc3)ccc2O1
not listed: [6] | [8]
inactive: all other assays above

C[C@H]1CCCCO[C@H](CN(C)C(=O)C2CCCCC2)[C@@H](C)CN([C@@H](C)CO)C(=O)c2cc(NS(=O)(=O)c3ccc(Cl)cc3)ccc2O1
not listed: [6] | [8]
inactive: all other assays above

C[C@@H]1CN([C@H](C)CO)C(=O)c2cc(NC(=O)Nc3ccc(C(F)(F)F)cc3)ccc2O[C@@H](C)CCCCO[C@H]1CN(C)C(=O)NC1CCCCC1
not listed: [6] | [8]
inactive: all other assays above

C[C@H]1CCCCO[C@H](CN(C)Cc2ccc(C(F)(F)F)cc2)[C@@H](C)CN([C@@H](C)CO)C(=O)c2cc(NS(=O)(=O)c3ccc(F)cc3)ccc2O1
not listed: [6] | [8]
inactive: all other assays above

O=C(Nc1ccc(C(F)(F)F)cc1)Nc1ccc2c(c1)[C@@H]1C[C@H](CC(=O)N3CCc4ccccc4C3)O[C@H](CO)[C@@H]1O2
not listed: [6] | [8]
inactive: all other assays above

COc1ccccc1-c1ccc2c(c1)[C@H]1[C@H](CCN1C(=O)C1CCCCC1)[C@@H](CO)N2
not listed: [6] | [8] | [9]
inactive: all other assays above

C[C@H]1CN([C@@H](C)CO)S(=O)(=O)c2ccc(C#Cc3ccncc3)cc2O[C@H]1CN(C)C(=O)C1CCCCC1
not listed: [6] | [8]
inactive: all other assays above

CC(C)NC(=O)N1Cc2cc(C(=O)NCC(F)(F)F)nc(-c3cccc(-c4cc5ccccc5o4)c3)c2[C@H]1CCO
not listed: [6] | [8] | [9]
inactive: all other assays above

C[C@@H]1CN([C@H](C)CO)S(=O)(=O)c2ccc(C#CC3CCCC3)cc2O[C@H]1CN(C)Cc1cccnc1
not listed: [6] | [8]
inactive: all other assays above

C[C@@H]1CCCCO[C@H](CN(C)S(=O)(=O)c2ccc(Cl)cc2)[C@@H](C)CN([C@@H](C)CO)C(=O)c2cc(NS(=O)(=O)c3ccc(F)cc3)ccc2O1
not listed: [6] | [8] | [9]
inactive: all other assays above

C[C@@H]1CN([C@H](C)CO)C(=O)c2cc(NC(=O)Nc3ccccc3)ccc2O[C@@H](C)CCCCO[C@@H]1CN(C)CC1CCCCC1
not listed: [6] | [8]
inactive: all other assays above

CCSCCc1nnc(NC(=O)Nc2cccc(C(F)(F)F)c2)s1
not listed: [6] | [8] | [9]
inactive: all other assays above

CC(=O)N1CCOc2ccc(S(=O)(=O)N3CCN(c4cccc(C(F)(F)F)c4)CC3)cc21
not listed: [6] | [8] | [9]
inactive: all other assays above

C[C@H]1CCCCO[C@@H](CN(C)S(=O)(=O)c2cccs2)[C@@H](C)CN([C@@H](C)CO)C(=O)c2cc(NS(=O)(=O)c3ccc(Cl)cc3)ccc2O1
not listed: [6] | [8] | [9]
inactive: all other assays above

Cc1ccc(S(=O)(=O)Nc2ccc3c(c2)C(=O)N([C@H](C)CO)C[C@H](C)[C@@H](CN(C)S(=O)(=O)c2cccs2)OCCCC[C@H](C)O3)cc1
not listed: [6] | [8] | [9]
inactive: all other assays above

C[C@H](CO)N1C[C@H](C)[C@H](CN(C)S(=O)(=O)c2ccc(Cl)cc2)OCCCC[C@H](C)Oc2ccc(NS(=O)(=O)c3ccc(Cl)cc3)cc2C1=O
not listed: [6] | [8]
inactive: all other assays above
